The nature of experiment [1]: Drug repurposing screens with cells derived from glioblastoma tumor samples (AID 1345199). Also: nearly all actives have a fitted effect of over 40% in size. Also: potency is read from the fitted curve at half-maximal effect. As to activity, negative = cell killing: % is scaled to controls: 0 for no effect and ±100 for the full control effect. The note with it: GBM patient neurospheres viability, ATP luminescence, 48 h. The gist of the method: (§1)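 Primary testing used CD133+ neurospheres from four GBM patients, seven concentrations, 48 h exposure and ATP-based viability; confirmation added three slower-growing patient lines.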

Another experiment relates to astro (control astrocytes). Described as above. The note with it: viability, ATP luminescence, 48 h; series mostly up to 45.9 µM. The gist of the method: as §1
Experiment [2] concerns the target Nuclear receptor subfamily 1 group I member 2 (Rattus norvegicus) (UniProt Q9R1A7). Description: qHTS assay for small molecule activators of the rat pregnane X receptor (rPXR) signaling pathway (AID 651751; call rule not given here; also: 0% is about no effect). To be noted: rPXR reporter cells, luciferase (One-Glo), 24 h. On the technique in general: Quantitative high-throughput screening tests each substance at several concentrations.

Experiment [3] can be described thus: qHTS assay for small molecule activators of the human pregnane X receptor (PXR) signaling pathway (AID 720659; call rule not given here; also: 0% is about no effect). The note with it: DPX-2 HepG2 CYP3A4-luciferase, 24 h; series mostly up to 92.3 µM.
The mark [4] stands for this setting: at 46.1 µM (top of the series), tumour line C.
Where [5] appears, read: at 45.9 µM (top of the series), tumour line B.
Setting [6] is: at 45.9 µM (top of the series), tumour line D.
Setting [7] is: at 46 µM (top of the series), tumour line A.
The mark [8] stands for this setting: at 20 µM (top of the series), tumour line C.
[9] abbreviates: at 21.2 µM (top of the series), tumour line B.
Where [10] appears, read: at 21.2 µM (top of the series), tumour line D.

The results in this text go back to PubChem BioAssay (NCATS).

Where “and” joins values, the source holds several entries; their conditions need not be identical. Equal values may be shown once. Unmarked numbers belong to inactive results. Inconclusive results are not listed. Calls of active or inactive are those of the source. Unless noted, calls follow the shape of the dose curve; as a rule, active = well fitted inhibition curve with a large enough effect; inconclusive = small, poorly fitted or top-dose-only effect; inactive = flat fitted curve, though single readings scatter.

Sequence of Nuclear receptor subfamily 1 group I member 2 (Rattus norvegicus) (Q9R1A7 whole entry, looked up): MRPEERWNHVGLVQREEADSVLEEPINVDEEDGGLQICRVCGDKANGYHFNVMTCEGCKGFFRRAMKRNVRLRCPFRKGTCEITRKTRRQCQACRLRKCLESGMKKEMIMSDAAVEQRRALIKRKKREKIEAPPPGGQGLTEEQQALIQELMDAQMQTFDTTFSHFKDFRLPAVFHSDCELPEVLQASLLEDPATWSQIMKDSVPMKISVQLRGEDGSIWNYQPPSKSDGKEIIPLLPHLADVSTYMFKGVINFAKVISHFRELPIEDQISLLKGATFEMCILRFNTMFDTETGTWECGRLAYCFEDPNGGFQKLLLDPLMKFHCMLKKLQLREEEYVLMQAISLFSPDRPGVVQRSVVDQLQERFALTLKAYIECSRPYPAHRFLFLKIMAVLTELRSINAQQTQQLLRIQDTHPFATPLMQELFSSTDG

For `CC(C)CCC(=O)O[C@H]1CC[C@H]2[C@@H]3CCC4=CC(=O)CC[C@]4(C)[C@H]3CC[C@]12C`, the activity, negative = cell killing in experiment [1] (setting [4]) is -19.7%. Also, the Potency is 11.2 µM (active) in experiment [1] (tumour line A) and 22.4 µM (active) in experiment [1] (tumour line B).
`C#CCN1CC(=O)N(COC(=O)C2C(C=C(C)C)C2(C)C)C1=O` (stereo unspecified): the activity, negative = cell killing in experiment [1] (setting [5]) was -9.8%; in experiment [1] (setting [6]), 15.2%; in experiment [1] (setting [7]), -23.1%; in experiment [1] (setting [4]) it was -15.9%. The Potency entry with astro was “inactive”.
As to `CC(C)(O)[C@@H]1[C@H]2OC(=O)[C@@H]1[C@]1(O)C[C@H]3O[C@]34C(=O)O[C@H]2[C@]14C`, the activity, negative = cell killing in experiment [1] (setting [5]) was -2.1% and -10.8%; in experiment [1] (setting [6]), 11.7% and -21%; in experiment [1] (setting [7]), -37.4% and -27.2%; in experiment [1] (setting [4]), -9.46% and -22%. For the same compound, the Potency entry in the experiment with astro is “inactive”.
Turning to `CCN(CC)C(=O)N[C@H]1C[C@@H]2c3cccc4[nH]cc(c34)C[C@H]2N(C)C1`, the activity, negative = cell killing in experiment [1] (setting [5]) was -22.5%; in experiment [1] (setting [6]), -14.1%; in experiment [1] (setting [4]), -20.3%. Besides, in experiment [1] (tumour line A), the Potency is 22.4 µM (active). The Potency entry in the experiment on astro was “inactive”.
As for `CCCCCl`, the activity, negative = cell killing was -5.4% in experiment [1] (setting [5]), -17.7% in experiment [1] (setting [6]), -20.4% in experiment [1] (setting [7]) and 7.44% in experiment [1] (setting [4]). In the experiment on astro, the Potency entry is “inactive”. Also, the max response in experiment [2] is -2.58%. Also, the outcome in experiment [3] was inactive.
`CC(=O)O[C@H]1CC[C@@]2(C)C(=CC[C@@H]3[C@@H]2CC[C@]2(C)C(=O)CC[C@@H]32)C1`: the activity, negative = cell killing was -28.7% in experiment [1] (setting [8]), -3.53% in experiment [1] (setting [9]) and -21.5% in experiment [1] (setting [10]). In addition, the Potency in experiment [1] (tumour line A) is 7.94 µM (active). In addition, in the experiment on astro, the Potency result was “inactive”.
Regarding `ClC1C(Cl)C(Cl)C(Cl)C(Cl)C1Cl` (stereo unspecified), the activity, negative = cell killing was -3.31% in experiment [1] (setting [5]), -6.39% in experiment [1] (setting [6]), -20.5% in experiment [1] (setting [7]) and -11% in experiment [1] (setting [4]). For the same compound, the Potency result in the experiment with astro is “inactive”.
Regarding `CC(C)CCON=O`, the activity, negative = cell killing in experiment [1] (setting [5]) was 0.0037%; in experiment [1] (setting [6]) it was -3.58%; in experiment [1] (setting [7]), -24.7%; in experiment [1] (setting [4]), 2.53%. In addition, the Potency result in the experiment on astro is “inactive”. The max response in experiment [2] was 1.54%. In addition, the outcome in experiment [3] was inactive.
As for `CNC(=O)OCC[N+](C)(C)C`, the activity, negative = cell killing in experiment [1] (setting [5]) was -5.85%; in experiment [1] (setting [6]), -20%; in experiment [1] (setting [7]), -22.4%; in experiment [1] (setting [4]), -19.7%. The Potency entry with astro was “inactive”.
As for `C=C[C@H]1CN2CC[C@H]1C[C@H]2[C@H](OC(=O)OCC)c1ccnc2ccc(OC)cc12`, the activity, negative = cell killing in experiment [1] (setting [5]) is -6.26%; in experiment [1] (setting [6]), -11.2%; in experiment [1] (setting [4]), 18.3%. The Potency in experiment [1] (tumour line A) was 10 µM (active). For the same compound, in the experiment with astro, the Potency result is “inactive”.
For `[S]=[Sb](=[S])[S][Sb](=[S])=[S]`, the activity, negative = cell killing was -4.98% in experiment [1] (setting [5]), -5.67% in experiment [1] (setting [6]), -28.3% in experiment [1] (setting [7]) and -1.84% in experiment [1] (setting [4]). The Potency result with astro is “inactive”.
As to `CCN(CC)C(=O)/C(Cl)=C(\C)OP(=O)(OC)OC`, the activity, negative = cell killing in experiment [1] (setting [5]) was 1.79%; in experiment [1] (setting [6]), -19.8%; in experiment [1] (setting [7]) it was -32%; in experiment [1] (setting [4]), 1.99%. In addition, the Potency result with astro is “inactive”.
`CCC1(c2ccccc2)C(=O)NC(=O)NC1=O`: the activity, negative = cell killing was -10.3% in experiment [1] (setting [5]), 2.64% in experiment [1] (setting [6]), -5.16% in experiment [1] (setting [7]) and 3.61% in experiment [1] (setting [4]). In the experiment on astro, the Potency result is “inactive”.
On to `O=S(=O)(O)c1cc(O)ccc1O`, for which the activity, negative = cell killing in experiment [1] (setting [8]) is 0.614%; in experiment [1] (setting [9]) it was -13.4%; in experiment [1] (setting [10]), -2.62%; in experiment [1] (at 21.3 µM (top of the series), tumour line A), -30%. The Potency entry in the experiment with astro was “inactive”.
For the compound `O=CC=O`, the activity, negative = cell killing was 0.224% in experiment [1] (setting [5]), -5.05% in experiment [1] (setting [6]), -22.3% in experiment [1] (setting [7]) and 29.7% in experiment [1] (setting [4]). Besides, in the experiment on astro, the Potency result was “inactive”. For the same compound, the max response in experiment [2] is -6.34%. Also, the compound was called inactive in experiment [3].
Turning to `ClCC1CO1` (stereo unspecified), the activity, negative = cell killing was -15% in experiment [1] (setting [5]), -9.19% in experiment [1] (setting [6]), -27.8% in experiment [1] (setting [7]) and -16.2% in experiment [1] (setting [4]). Further, in the experiment on astro, the Potency result is “inactive”. The max response in experiment [2] was 1.11%. In addition, the outcome in experiment [3] was inactive.
Consider `C[C@@H](CO)NC(=O)[C@@H]1C=C2c3cccc4[nH]cc(c34)C[C@H]2N(C)C1`, for which the activity, negative = cell killing in experiment [1] (setting [5]) is -4.28%; in experiment [1] (setting [6]), -4.71%; in experiment [1] (setting [7]), -21.2%; in experiment [1] (setting [4]), 15.8%. In addition, the Potency result with astro is “inactive”.
The like results for `CC1(C)[C@H](C=C(Cl)Cl)[C@H]1C(=O)OCc1c(F)c(F)cc(F)c1F` were, in that order, -3.56%, -11.5%, -26.8%, -13.8% and “inactive”.
The like results for `CCOC(=O)/C=C(C)/C=C/C[C@@H](C)CCCC(C)C` were, in that order, -7.77%, 3.89%, -29.3%, -6.42% and “inactive”.
Regarding `O=[N+]([O-])c1ccccc1`, the activity, negative = cell killing in experiment [1] (setting [5]) is -3.33%; in experiment [1] (setting [6]), -6.09%; in experiment [1] (setting [7]) it was -9.64%; in experiment [1] (setting [4]), -9.59%. Further, in the experiment with astro, the Potency result is “inactive”.
The like results for `Clc1ccc(Cl)cc1` were, in that order, -3.79%, -0.0641%, -16.3%, -0.658% and “inactive”.
`CNC(C)C(O)c1ccc(O)cc1` (stereo unspecified): the activity, negative = cell killing in experiment [1] (setting [5]) is -14.1% and -15.9%; in experiment [1] (setting [6]), 3.04% and 6.23%; in experiment [1] (setting [7]), -17.8% and -27.7%; in experiment [1] (setting [4]), -5.67% and -20.1%. Moreover, the Potency result with astro was “inactive”.
